# Test results reported in PubChem BioAssay (Tox21).
# Unmarked numbers belong to inactive results. Calls follow the shape of the dose curve; as a rule, active = well fitted inhibition curve with a large enough effect in the repeat runs (not every such curve was filed as active); inconclusive = weak or mixed curves; inactive = flat fitted curve, though single readings scatter.
# Molecular target: Thyrotropin-releasing hormone receptor (Homo sapiens) (UniProt P34981)
# Assay: qHTS assay to identify small molecule antagonists of the thyrotropin-releasing hormone receptor (TRHR) signaling pathway (AID 1346877)
# Settings: TRHR-HEK293, TRH-induced calcium fluorescence, antagonist mode; series mostly up to 51.3 µM; activity, negative = inhibition: at the top concentration
# From the text: National Center for Advancing Translational Sciences [NCATS]
# NIH Chemical Genomics Center [NCGC]
# U.S. Environmental Protection Agency [EPA]
# National Institutes of Environmental Health Sciences [NIEHS]
# National Toxicology Program [NTP]
# U.S. Food and Drug Administration [FDA]
# Thyrotropin-releasing hormone (TRH) receptor (TRHR) is a G-protein-coupled receptor which binds the tripeptide thyrotropin releasing hormone. TRHR is found in the brain and, when bound by TRH, acts (through phospholipase C) to increase intracellular inositol trisphosphate. It plays a crucial role in the anterior pituitary where it controls the synthesis and secretion of thyroid stimulating hormone and prolactin. The TRHR-Hek293 assay is a cell-based assay, and it has the potential to screen G protein-coupled receptors. A compound/drug can either activate (agonist) or suppress (antagonist) GPCRs that can be monitored by levels of intracellular calcium. In this assay, the Tox21 10K compound library was screened to identify potential TRHR antagonists.
# Tox21 Assay Protocol Summary:
# The TRHR-Hek293 cells were dispensed at 1500cells/4uL/well in 1536-well black-clear bottom plates using a Multidrop dispenser. After the assay plates were incubated at a 37 C/5% CO2 incubator for 18 hours, 4 uL of Dye-Loading Solution was added to each well. The plates were incubated at 37 C for 2 hours. For agonist mode, 23 nL of compounds dissolved in DMSO, positive controls or DMSO only was transferred to the assay plate by a pin tool. The fluorescence intensity in the plates was measured using FDSS 7000EX kinetic plate reader for 3 min at 1 sec intervals. For antagonist mode, 23 nL of compounds dissolved in DMSO, positive controls or DMSO only was transferred to the assay plate by a pin tool. After 5 min incubation at room temperature, 1 uL of TRH was added on the top of the cell/compound mixtures to achieve a final agonist concentration of 1 nM. The fluorescence intensity in the plates was measured using FDSS 7000EX kinetic plate reader for 3 min at 1 sec intervals. Each test compound was measured at 15 concentrations and in triplicates.
# % is scaled to controls: 0 for no effect and ±100 for the full control effect.
# Chain of Thyrotropin-releasing hormone receptor (Homo sapiens) (P34981 whole entry, looked up): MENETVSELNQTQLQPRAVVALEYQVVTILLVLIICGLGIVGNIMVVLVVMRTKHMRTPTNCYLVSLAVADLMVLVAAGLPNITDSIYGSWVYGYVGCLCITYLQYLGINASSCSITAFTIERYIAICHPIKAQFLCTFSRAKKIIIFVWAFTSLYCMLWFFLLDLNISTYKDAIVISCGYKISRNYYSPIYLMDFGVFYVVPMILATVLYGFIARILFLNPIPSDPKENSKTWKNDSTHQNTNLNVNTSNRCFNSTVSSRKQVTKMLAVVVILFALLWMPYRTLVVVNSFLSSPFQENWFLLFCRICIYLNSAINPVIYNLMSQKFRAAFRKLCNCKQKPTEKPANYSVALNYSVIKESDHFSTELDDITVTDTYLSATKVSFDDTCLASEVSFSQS
row,SMILES,"activity, negative = inhibition"
1,CCC(C)N (stereo not given),0.815%
2,OC(CCN1CCCCC1)(c1ccccc1)c1ccccc1,1.05% [at 23.6 µM]
3,O=C(O)CCNC(=O)c1ccccc1,-3.75% [at 23.6 µM]
4,COC(OC)C(C)c1ccccc1 (stereo not given),1.74%
5,CCCCCCCCCCCCOC(C)=O,1.12%
6,CC(C)C(=O)Nc1cccc(C(F)(F)F)c1,0.269% [at 23.6 µM]
7,COc1ccc(OC)c(NC(=O)CC(C)=O)c1,-3.52%
8,CC(=O)/C=C/c1ccco1,1.59%
9,CC(C)CCC(=O)CCC(C)C,-1.06%
10,CC(CC(=O)O)CC(C)(C)C (stereo not given),-1.25%
11,CCCOCCOCCOCCO,-6.82%
12,CC(C)SCc1ccco1,0.955% [at 23.6 µM]
13,CC(=O)OCC(=O)[C@@]1(O)[C@H](OC(C)=O)C[C@H]2[C@@H]3CCC4=CC(=O)C=C[C@]4(C)[C@@]3(F)[C@@H](O)C[C@@]21C,0.874% [at 23.6 µM]
14,Cc1ncc([N+](=O)[O-])n1CC(O)CCl (stereo not given),8.39% [at 23.6 µM]
15,Cc1cccc(C(=O)O)c1[N+](=O)[O-],4.53%
16,CCC1COC(=O)O1 (stereo not given),2.66%
17,O=C1c2ccccc2-c2ccccc21,-1.96%
18,O=C(COCCOCCOCC(=O)Nc1c(I)cc(I)c(C(=O)O)c1I)Nc1c(I)cc(I)c(C(=O)O)c1I,-11.4% [at 23.6 µM]
19,CC(=O)Nc1ncc([N+](=O)[O-])s1,0.0732% [at 23.6 µM]
20,CCNC(=O)NCCCOc1cccc(CN2CCCCC2)c1,3.59% [at 23.6 µM]

row,SMILES,"activity, negative = inhibition"
1,NS(=O)(=O)c1ccccc1OC(F)(F)F,-4.13%
2,Cc1ccccc1N1CCN(CCc2nnc3n2CCCC3)CC1,1.21% [at 23.6 µM]
3,C=C(C)C(=O)OCCCCCCOC(=O)C(=C)C,3.57%
4,O=C(O)c1c(Cl)ccc(Cl)c1Cl,0.887%
5,C=C[C@@H](C)CCC=C(C)C,4.33%
6,O=C(CN1CCN(Cc2ccc3c(c2)OCO3)CC1)N1c2ccccc2Sc2ccccc21,0.324% [at 23.6 µM]
7,NC(=O)NC(=O)Cc1ccccc1,1.21% [at 23.6 µM]
8,SCCSCCS,-2.28%
9,CC1=NN(c2ccc(S(=O)(=O)O)cc2)C(=O)C1N=Nc1ccccc1 (stereo not given),0.483%
10,CCNC(=O)/C=C/c1cccc(Br)c1,4.01% [at 23.6 µM]
11,CCCCCC1Nc2cc(C(F)(F)F)c(S(N)(=O)=O)cc2S(=O)(=O)N1 (stereo not given),-0.629% [at 23.6 µM]
12,C=CCOC(=O)c1ccc(C(=O)OCC=C)c(C(=O)OCC=C)c1,-3.04%
13,COc1ccc(N=Nc2cc(C)c(N=Nc3ccc(S(=O)(=O)O)cc3)cc2OC)cc1,3.51%
14,CC(=O)OC(C)c1ccccc1 (stereo not given),3.18%
15,CC(=O)c1ccc(OCC(=O)N2CCCCC2)cc1,0.192% [at 23.6 µM]
16,COc1ccc(/C=N/NC(=O)c2ccncc2)cc1OC,4.46% [at 23.6 µM]
17,CCC(O)C(C)(C)C (stereo not given),-4.54%
18,COc1ccc(NS(=O)(=O)c2ccc(N)cc2)nn1,0.456% [at 23.6 µM]
19,Cn1c(=O)c2c(ncn2CC2OCCO2)n(C)c1=O,-4.55% [at 23.6 µM]
20,CCCCCC(=O)OCC,6.1%
